Screening data (PubChem)
Sampled rows, rich in hits. Any-hit rate of the full collection: about 21%.
Cycloheximide cs: counter-screen hit for Shiga toxin inhibitors, cycloheximide; cell reporter, cycloheximide protein synthesis inhibition counterscreen; AID 2314; 12% of 300,000 active; max response, %; in the data active means max response mostly above about 13%, no sharp cut-off; inactive means mostly below about 14%; further: read at 38.3 µM for the half of the compounds with a filed dose; 0% is about no effect
Shiga inhibitor: blocks Shiga toxin action in Vero cells; Vero cells, Shiga toxin protein synthesis inhibition reporter; inhibition, % at 38.7 µM; 9.2% of 290,000 active; AID 2315; in the data active means inhibition mostly above about 28%, no sharp cut-off; inactive means mostly below about 43%; further: 0% is about no effect
NS1 function inh: blocks influenza NS1 protein function; Potency, µM (highest dose often 46.1 µM), for the others: at the top dose activity, positive = more growth; 0.4% of 270,000 active; AID 2326; calls by dose curve; further: potency means the concentration at half of the fitted maximal effect; actives are rising curves; nearly all actives have a fitted effect of over 50% in size
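S. cerevisiae expressing influenza A NS1, grown in glucose, washed, then diluted 1:100 into pH 6.0 -URA galactose medium with 23 nl compound. Growth recovery read as OD600; NS1-free strain serves as control.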
Pf growth 96h: P. falciparum growth inhibition at 96 hour, primary screen for plastid delayed-death inhibitors | P. falciparum luciferase reporter growth, 96 h | Potency, µM (top dose mostly 28.7 µM), inactives show top-dose activity change, negative = inhibition, actives largely listed as inhibitors | 6.9% of 320,000 active; further: potency means the concentration at half of the fitted maximal effect; on the % scale 0 is the no-effect control and ±100 the full control effect
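Infected RBCs, 2% Hct / 0.05% parasitemia final; luciferase-reporter P. falciparum; cpd 96 h, 37 C, 5% CO2; luciferase detection reagent; luminescence.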
Pf growth 48h: inhibits P. falciparum growth in the first generation, 48 h; P. falciparum luciferase growth in erythrocytes, 48 h; Potency, µM (doses to about 28.7 µM), for the others: at the highest dose activity change, negative = inhibition, actives largely listed as inhibitors; 5.9% of 310,000 active; further: potency means the concentration at half of the fitted maximal effect; on the % scale 0 is the no-effect control and ±100 the full control effect
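Firefly luciferase activity from engineered P. falciparum reports growth; inhibitors lower the luminescent signal. Cultures contained 2% hematocrit erythrocytes at 0.1% final parasitemia.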
Numbers without * were called inactive. Unless noted, the call rests on the fitted dose curve; in most records, active means well fitted inhibition curve with a large enough effect; inconclusive means small, poorly fitted or top-dose-only effect, or another doubt; inactive means no such curve, though single readings can be large or run the other way.

`CNC(=O)c1c(NC(=O)C(C)C)sc2c1CCC2` gave Cycloheximide cs -5, Shiga inhibitor -2, NS1 function inh -12%, Pf growth 96h -9% and Pf growth 48h 2.3µM*.
For COc1ccc(C(=O)Nc2ccc(C(=O)Nc3cccnc3)cc2)cc1 the results were Cycloheximide cs -2, NS1 function inh 4%, Pf growth 96h -6% and Pf growth 48h 59%.
`CC(=O)c1ccc(NC(=O)CCNC(=O)c2ccc(Cl)cc2)cc1` gave Cycloheximide cs 1, Shiga inhibitor 36, NS1 function inh -1%, Pf growth 96h -1% and Pf growth 48h -8%.
For CCN(CCCNC(=O)Cn1ncc2c([nH]c3ccc(C)cc32)c1=O)c1ccccc1 the results were Cycloheximide cs 2, Shiga inhibitor 17, NS1 function inh -2%, Pf growth 96h inconclusive and Pf growth 48h 30%.
Screening COc1ccc(OC)c(S(=O)(=O)N(C)CC(=O)Nc2cc(Cl)ccc2OC)c1 returned Cycloheximide cs -2, Shiga inhibitor -6, NS1 function inh -40%, Pf growth 96h 7.4µM* and Pf growth 48h 9.3µM*.
Screening CC(=O)Nc1ccc(NC(=O)c2ccc(COc3ccc(C)cc3)o2)cc1 returned Cycloheximide cs 19*, Shiga inhibitor 111*, NS1 function inh 13%, Pf growth 96h 9.3µM* and Pf growth 48h 0%.
`CC1(C)C(=O)OC(c2c(F)c(F)c(F)c(F)c2F)C2(CCCCC2)C1=O` (stereo unspecified) gave Cycloheximide cs -5, Shiga inhibitor 8, NS1 function inh 3% and Pf growth 48h inconclusive.
O=C(c1ccc2c(=O)n3c(nc2c1)CCCCC3)N1CCCCC1 was read as Cycloheximide cs 21*, Shiga inhibitor -1, NS1 function inh 5%, Pf growth 96h -23% and Pf growth 48h 21%.
`O=C(c1cc(-c2ccco2)on1)N1CCc2ccccc2C1` gave Cycloheximide cs 9, Shiga inhibitor 36, NS1 function inh -6% and Pf growth 48h 16%.
For O=C(Nc1cccc(Cl)c1)Nc1ccccc1C(=O)O the results were Cycloheximide cs 24*, Shiga inhibitor 47*, NS1 function inh 6%, Pf growth 96h inactive and Pf growth 48h 379%.
O=C(/C=C1\NCC2c3ccccc3CCN2C1=O)c1ccccc1 (stereo unspecified) was read as Cycloheximide cs 6, Shiga inhibitor -17, NS1 function inh 10%, Pf growth 96h inactive and Pf growth 48h 341%.
`Cc1ccc(NC(=O)N2CCc3ccccc32)cc1C` gave Cycloheximide cs 31*, Shiga inhibitor 98*, Pf growth 96h 48% and Pf growth 48h 305%.
For CCCCCn1c(N)c(-c2nc3ccccc3s2)c2c([N+](=O)[O-])nn(C)c(=O)c21 the results were Cycloheximide cs 11, Shiga inhibitor -34, NS1 function inh 5%, Pf growth 96h 5.2µM* and Pf growth 48h inconclusive.
`O=C(c1ccc(OCC2CCCO2)cc1)N1CCN(c2ccccc2)CC1` (stereo unspecified) gave Cycloheximide cs -3, Shiga inhibitor -2, NS1 function inh -9%, Pf growth 96h inconclusive and Pf growth 48h 24%.
CCN(CC)CCNC(=O)c1cccc(NC(=O)C(=O)c2ccccc2NC(C)=O)c1 was read as Cycloheximide cs -7, Shiga inhibitor 11, Pf growth 96h 0% and Pf growth 48h inconclusive.
Cn1cc([C@@H]2C[C@H]3CN(Cc4cccc(Cl)c4)C(=O)[C@]34CCCN24)c2ccccc21 was read as Cycloheximide cs 0, Shiga inhibitor -6, NS1 function inh 7%, Pf growth 96h inconclusive and Pf growth 48h 12µM*.
COc1cccc(C(=O)NCCS(=O)(=O)N(C)Cc2ccccc2)c1 was read as Pf growth 96h 16% and Pf growth 48h 19%.
Screening COc1ccccc1Nc1nc(-c2cccnc2)cs1 returned Cycloheximide cs 34*, Shiga inhibitor 36*, NS1 function inh -54%, Pf growth 96h -18% and Pf growth 48h 23%.
For COc1nc(-c2cnccn2)sc1C the results were Cycloheximide cs 12, Shiga inhibitor 14, Pf growth 96h -2% and Pf growth 48h inconclusive.
For CCOC(=O)c1ccc(NC(=O)COc2ccc(S(=O)(=O)NC(C)CC)cc2)cc1 (stereo unspecified) the results were Cycloheximide cs 5, Shiga inhibitor -10, NS1 function inh -15%, Pf growth 96h 10µM* and Pf growth 48h inconclusive.
`O=C(CN1C(=O)CSC1=O)c1ccccc1` gave Cycloheximide cs -1, Shiga inhibitor -4, NS1 function inh -6% and Pf growth 96h -23%.
